Assay results taken from PubChem BioAssay (NCI).
The panel holds about 79,000 compounds, 15% with a hit somewhere; the sample as a whole holds those more often. The source made the active and inactive calls. No stated cut-off is given here; in the data, active means growth inhibition above about 70%; inactive means the rest.

Assays:
[1] = NCI Yeast Anticancer Drug Screen. Data for the rad52 strain (AID 147);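 further: 0% = growth of vehicle-treated control cultures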; details: S. cerevisiae rad52 mutant growth inhibition, hits give high values
Method in brief: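 Inhibition of yeast growth, referenced to vehicle controls, was the measured output for a strain with defective DNA damage repair.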

[2] = NCI Yeast Anticancer Drug Screen. Data for the rad50EPP+ strain (AID 151);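 further: 0% = growth of vehicle-treated control cultures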; details: S. cerevisiae rad50 mutant strain, hits give high values
Method in brief: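 Genetically defined yeast (rad50EPP+, DNA damage repair alteration) is grown with compound, and inhibition of growth is expressed relative to vehicle-treated controls.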

[3] = NCI Yeast Anticancer Drug Screen. Data for the mgt1 strain (AID 153); details: S. cerevisiae mgt1 mutant growth inhibition, hits give high values
Method in brief: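 In the mgt1 strain, test compounds were added and growth inhibition was determined relative to vehicle-treated controls.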

[4] = NCI Yeast Anticancer Drug Screen. Data for the rad50 strain (AID 155);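 further: 0% = growth of vehicle-only cultures of the same strain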; details: S. cerevisiae rad50 strain growth inhibition, hits give high values
Method in brief: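 Yeast carrying a defined DNA repair defect were exposed to test compounds, and growth was compared with vehicle-treated controls to give percent inhibition.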

[5] = NCI Yeast Anticancer Drug Screen. Data for the mec2-1 strain (AID 157); details: S. cerevisiae mec2-1 strain, hits give high values
Method in brief: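 Each compound was tested on mec2-1 yeast, a strain altered in DNA damage repair or cell cycle control. Growth inhibition is reported relative to vehicle.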

[6] = NCI Yeast Anticancer Drug Screen. Data for the rad14 strain (AID 159);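 further: 0% = growth of vehicle-treated control cultures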; details: S. cerevisiae rad14 strain growth inhibition, hits give high values
Method in brief: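 Yeast cells carrying a defined DNA-repair defect were exposed to compounds, and growth inhibition was calculated relative to vehicle-treated control cultures.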

[7] = NCI Yeast Anticancer Drug Screen. Data for the sgs1 mgt1 strain (AID 161);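 further: 0% = growth of cultures given vehicle only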; details: S. cerevisiae sgs1 mgt1 strain, hits give high values
Method in brief: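 Mutant yeast exposed to compound; growth scored against vehicle-only wells.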

[8] = NCI Yeast Anticancer Drug Screen. Data for the CLN2oe strain (AID 163);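 further: 0% = growth of vehicle-only control cultures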; details: S. cerevisiae CLN2oe strain, hits give high values
Method in brief: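 First, the altered yeast strain was treated with each compound; second, its growth was measured; finally, inhibition was derived by comparison with vehicle controls.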

[9] = NCI Yeast Anticancer Drug Screen. Data for the cln2 rad14 strain (AID 165);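 further: 0% = growth equal to vehicle treated cultures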; details: S. cerevisiae cln2 rad14 strain, hits give high values
Method in brief: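 Test compounds were added to cln2 rad14 yeast cultures; inhibition of growth was then determined by comparison with vehicle treatment.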

[10] = NCI Yeast Anticancer Drug Screen. Data for the bub3 strain (AID 167); details: S. cerevisiae bub3 mutant strain, hits give high values
Method in brief: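 Compounds were applied to a genetically altered yeast strain carrying a cell-cycle control defect. Growth inhibition was scored against vehicle-treated controls.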

[11] = NCI Yeast Anticancer Drug Screen. Data for the wt2 strain (AID 169);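 further: 0% = growth of vehicle-treated yeast cultures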; details: S. cerevisiae wt2 strain growth inhibition, hits give high values
Method in brief: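 The panel's yeast strains carry defined changes in DNA repair or cell cycle genes. Each strain is grown with compound, and growth loss is scored relative to vehicle.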

[12] = NCI Yeast Anticancer Drug Screen. Data for the mlh1 strain (AID 171);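 further: 0% = growth of vehicle-treated control cultures of the same strain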; details: S. cerevisiae mlh1 strain growth inhibition, hits give high values
Method in brief: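 Inhibition values reflect reduced yeast growth in the presence of compound, referenced to vehicle controls, using a strain chosen for its alteration in DNA repair or cell cycle control.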

[13] = NCI Yeast Anticancer Drug Screen. Data for the mlh1 rad18 strain (AID 175); details: S. cerevisiae mlh1 rad18 strain growth inhibition, hits give high values
Method in brief: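 Inhibition values reflect reduced growth of mutant yeast versus vehicle-treated controls following compound exposure; the mutations affect DNA damage repair.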

[14] = NCI Yeast Anticancer Drug Screen. Data for the rad18 strain (AID 177); details: S. cerevisiae rad18 mutant growth inhibition, hits give high values
Method in brief: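 Steps: expose repair-mutant yeast to compound; measure growth; express as inhibition relative to vehicle control.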

[15] = at 5.0 µM (retest, dose inferred, filed as 0.5)
[16] = at 50.0 µM (retest, dose inferred, filed as 5.0)

Measured: growth inhibition

COc1cc(CC2CC(c3ccc4c(c3)OCO4)OC2=O)cc(OC)c1OC (stereo not drawn)
active: [10]; at 100.0 µM 82%
inactive: [1]; at 1.2 µM -1% | [1]; at 3.7 µM -1% | [1]; at 11.0 µM 1% | [1]; at 33.0 µM 3% | [1]; at 100.0 µM 7% | [2]; at 1.2 µM -2% | [2]; at 3.7 µM -1% | [2]; at 11.0 µM 0% | [2]; at 33.0 µM 3% | [2]; at 100.0 µM 8% | [3]; at 1.2 µM -1% | [3]; at 3.7 µM 1% | [3]; at 11.0 µM 1% | [3]; at 33.0 µM 1% | [3]; at 100.0 µM 6% | [4]; at 1.2 µM 0% | [4]; at 3.7 µM 1% | [4]; [15] -6% | [4]; at 11.0 µM 3% | [4]; at 33.0 µM 8% | [4]; [16] 12% | [4]; at 50.0 µM -10.2% | [4]; at 100.0 µM 13% | [5]; at 1.2 µM 0% | [5]; at 3.7 µM -2% | [5]; [15] 6% | [5]; at 11.0 µM 2% | [5]; at 33.0 µM 7% | [5]; [16] 11% | [5]; at 50.0 µM -13.4% | [5]; at 100.0 µM 16% | [6]; at 1.2 µM -2% | [6]; at 3.7 µM -3% | [6]; at 11.0 µM -1% | [6]; at 33.0 µM 4% | [6]; at 100.0 µM 12% | [7]; [15] 2% | [7]; [16] 6% | [7]; at 50.0 µM -2.9% | [8]; at 1.2 µM 2% | [8]; at 3.7 µM 1% | [8]; at 11.0 µM 5% | [8]; at 33.0 µM 7% | [8]; at 100.0 µM 15% | [9]; [15] -1% | [9]; [16] 7% | [9]; at 50.0 µM 1.35% | [10]; at 1.2 µM 15% | [10]; at 3.7 µM 28% | [10]; [15] 24% | [10]; at 11.0 µM 43% | [10]; at 33.0 µM 58% | [10]; [16] 54% | [10]; at 50.0 µM 38.5% | [11]; at 1.2 µM -2% | [11]; at 3.7 µM -4% | [11]; at 11.0 µM -3% | [11]; at 33.0 µM -5% | [11]; at 100.0 µM 0% | [12]; at 1.2 µM -4% | [12]; at 3.7 µM -3% | [12]; at 11.0 µM -1% | [12]; at 33.0 µM 3% | [12]; at 100.0 µM 11% | [13]; [15] -2% | [13]; [16] 8% | [13]; at 50.0 µM 18.2% | [14]; at 1.2 µM -4% | [14]; at 3.7 µM -3% | [14]; at 11.0 µM -1% | [14]; at 33.0 µM 0% | [14]; at 100.0 µM 10%
